# PubChem BioAssay AID720697 (Broad Institute, 2013)
# Measured potencies and affinities stand elsewhere. Records with an inconclusive call do not appear. The source made the active and inactive calls.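 Rule for the calls: active = signal loss with fitted half-maximal concentration at or below twice the top valid tested dose in every test run; inconclusive = runs disagree, flat 30 to 70% signal loss, or poor fit; inactive = all runs flat, opposite direction, or potency beyond limit.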
# Experiment: HEK293T cytotoxicity, dose response, cytotoxicity control for miR-122 modulator project, cell-based, inhibitor set, cherry-pick, set 2 (AID 720697);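 note: 0% = median of neutral control wells and -100% = MG132 positive control wells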
# Conditions: HEK293T viability, CellTiter-Glo luminescence, 48 h; series mostly up to 26 µM; activity change, negative = cytotoxicity: at the top concentration
row,Structure (SMILES),"activity change, negative = cytotoxicity"
1,COc1cccc(NC(=O)C[C@@H]2CC[C@@H]3[C@@H](COc4ccc(NS(=O)(=O)c5cccc(F)c5)cc4C(=O)N3C)O2)c1,85.1% [at 23.5 µM] (inactive)
2,CC(C)(C)c1cc(NCCCn2ccnc2)n2ncc(-c3ccc(Cl)cc3)c2n1,62.2% (inactive)
3,O=C(CSc1nc2ccccc2s1)N1CCOCC1,56.6% (inactive)
4,O=C(C1CC1)N(CCN(C(=O)C1CC1)c1ccccc1)c1ccccc1,112% (inactive)
5,O=C(Nc1ccc(F)cc1)N1C[C@@H]2[C@H](c3ccccc31)[C@H](CO)N2C(=O)Cc1ccccc1,39.6% [at 23.5 µM] (inactive)
6,CCNC(=O)Nc1ccc2c(c1)C(=O)N(C)[C@H]1CC[C@H](CC(=O)Nc3cccc(F)c3)O[C@@H]1CO2,148% (inactive)
7,CCN(C[C@H]1N[C@@H](CO)[C@@H]1c1ccc(C2=CCCC2)cc1)C(=O)c1ccncc1,50.2% (inactive)
8,OCc1ccc(-c2nn(Cc3ccccc3)c3ccccc23)o1,13.4% (inactive)
9,CN1C(=O)c2cc(NC(=O)Nc3ccccc3F)ccc2OC[C@@H]2O[C@@H](CC(=O)NCc3ccc(-c4ccccc4)cc3)CC[C@H]21,129% (inactive)
10,C[C@H](CO)N1C[C@H](C)[C@@H](CN(C)CC2CCCCC2)OCCCC[C@H](C)Oc2ccc(NC(=O)Nc3cccc4ccccc34)cc2C1=O,-41.4% (inactive)
11,COc1ccc(-c2nc(NC(=O)CSc3nnc(C)s3)ns2)cc1,23.7% (inactive)
12,Cc1cc(C)cc(Oc2ccc(NC(=O)C3CC=CCC3C(=O)O)cc2)c1 (stereo not given),12.6% (inactive)
13,COCC(=O)N(C[C@@H]1N[C@H](CO)[C@H]1c1ccc(-c2cccnc2)cc1)C(C)C,-13.9% (inactive)
14,O=C(Nc1ccc(F)cc1)N1C[C@H]2[C@@H](c3ccccc31)[C@H](CO)N2C(=O)c1ccncc1,-10.7% (inactive)
15,CC(C)C(=O)Nc1ccc2c(c1)C(=O)N(C)[C@@H]1CC[C@@H](CC(=O)NCC3CC3)O[C@H]1CO2,51.9% (inactive)
16,Fc1ccc(CN2CCN(c3ncnc4scc(-c5ccc(F)cc5)c34)CC2)cc1,26% (inactive)
17,CC(=O)Nc1ccc(S(=O)(=O)Nc2ccc(S(=O)(=O)Nc3nc(C)cc(C)n3)cc2)cc1,100% (inactive)
18,CN(C)C(=O)c1ccc(-c2ccc([C@H]3[C@@H](CO)N4CCCCN(C(=O)C5CCCC5)C[C@@H]34)cc2)cc1,39.4% (inactive)

row,Structure (SMILES),"activity change, negative = cytotoxicity"
1,COCC(=O)N(C)C[C@H]1Oc2cc(-c3ccccc3F)ccc2S(=O)(=O)N([C@@H](C)CO)C[C@@H]1C,-29.1% (inactive)
2,COC(=O)C[C@H]1CC[C@@H]2[C@@H](COc3ccc(NC(=O)c4ccc(F)c(F)c4)cc3C(=O)N2C)O1,82% (inactive)
3,CC#CCCCC(=O)Nc1ccccc1C(=O)O,81.9% (inactive)
4,COC(=O)C[C@@H]1CC[C@@H]2[C@@H](COc3ccc(NS(=O)(=O)c4ccccc4F)cc3C(=O)N2C)O1,61.1% (inactive)
5,CCCNC(=O)C[C@@H]1CC[C@@H]2[C@H](COc3ccc(NC(=O)c4cc(F)cc(F)c4)cc3C(=O)N2C)O1,61.1% (inactive)
6,CCC(=O)N1[C@@H](CO)[C@H](c2ccccc2)[C@@H]1CN(C(C)C)S(C)(=O)=O,104% (inactive)
7,CCS(=O)(=O)Nc1ccc2c(c1)C(=O)N(C)[C@@H]1CC[C@@H](CC(=O)NCCCN3CCOCC3)O[C@@H]1CO2,147% (inactive)
8,COC(=O)C[C@H]1CC[C@@H]2[C@@H](COc3ccc(NC(=O)c4cnccn4)cc3C(=O)N2C)O1,116% (inactive)
9,CC(C)C(=O)Nc1ccc2c(c1)C(=O)N(C)[C@H]1CC[C@@H](CC(=O)NCCCN(C)C)O[C@H]1CO2,82% (inactive)
10,C[C@@H]1CN([C@H](C)CO)S(=O)(=O)c2ccc(C3=CCCC3)cc2O[C@@H]1CN(C)C(=O)c1cnccn1,83.8% (inactive)
11,CCCNC(=O)Nc1ccc2c(c1)OC[C@@H](C)N(CCC)C[C@H](C)[C@H](OC)CN(C)C2=O,117% (inactive)
12,C[C@@H]1CCCCO[C@@H](CN(C)CC2CCCCC2)[C@H](C)CN([C@@H](C)CO)C(=O)c2cc(NC(=O)Nc3cccc4ccccc34)ccc2O1,55.7% (inactive)
13,CO[C@H]1CN(C)C(=O)c2cc(NC(=O)c3cccc(Oc4ccccc4)c3)ccc2OC[C@@H](C)NC[C@H]1C,14.2% (inactive)
14,C/C=C/c1ccc2c(c1)O[C@H](CN(C)C(=O)Nc1cccc(F)c1)[C@H](C)CN([C@@H](C)CO)S2(=O)=O,14.2% (inactive)
15,O=C(N/N=C/c1ccco1)c1cccc(N2CCCC2=O)c1,34.1% (inactive)
16,CCCNC(=O)C[C@@H]1CC[C@H]2[C@H](COc3ccc(NC(=O)c4ccc(C(F)(F)F)cc4)cc3C(=O)N2C)O1,-8.4% [at 23.5 µM] (inactive)
17,CCNC(=O)C[C@@H]1CC[C@H]2[C@@H](COc3ccc(NC(=O)Nc4ccc(F)cc4)cc3C(=O)N2C)O1,45.4% (inactive)
